# Measurements published in PubChem BioAssay (NCATS).
# Inconclusive results are not listed. Entries that show only a call come without a potency. Unmarked numbers belong to inactive results. Active and inactive are the calls of the source. Calls follow the shape of the dose curve; as a rule, active = well fitted curve in the direction sought with a large enough effect; inconclusive = small, poorly fitted or top-dose-only effect, or another doubt; inactive = no such curve, though single readings can be large; an effect the other way counts as inactive or inconclusive.
# Columns and labels:
# CRL-7250 = normal cell line; assay: Cytotoxic Profiling of Annotated Libraries Using Quantitative High-Throughput Screening (AID 1296008); conditions: Five cell lines viability, CellTiter-Glo ATP luminescence, 48-72 h; max response: hits give low values; also: nearly all actives have a fitted effect of over 60% in size; also: potency is read from the fitted curve at half-maximal effect
# Summary of the method: (§1)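 Compounds were pin-transferred onto cells and incubated 48 or 72 hr at 37 degree Celsius, 95% humidity. CellTiter-Glo was added, plates sat 10 min at room temperature, then ATP-coupled luminescence was imaged as the viability read-out.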
# HEK293 = assay: as above; conditions: Five cell lines viability, CellTiter-Glo ATP luminescence, 48-72 h; max response: hits give low values
# Summary of the method: as §1
# HaCat [1] = assay: as above; conditions: Five cell lines viability, CellTiter-Glo ATP luminescence, 48-72 h; max response: hits give low values
# Summary of the method: as §1
# KB-3-1 = assay: as above; conditions: Five cell lines viability, CellTiter-Glo ATP luminescence, 48-72 h; max response: hits give low values
# Summary of the method: as §1
# NIH3T3 = assay: as above; conditions: Five cell lines viability, CellTiter-Glo ATP luminescence, 48-72 h; max response: hits give low values
# Summary of the method: as §1
# HACAT [2] = assay: qHTS assay to identify novel small-molecules to repurpose for Merkel cell carcinoma treatment (AID 1296009); conditions: MCC and control cell lines, CellTiter-Glo viability, 72 h; at 44.8 µM (top of the series) unless noted; also: nearly all actives have a fitted effect of over 60% in size
# Summary of the method: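 qHTS format: cells treated with library compounds in DMSO across 8 (NPC) or 11 (MIPE) concentrations. Readout after 72 hr at 37 degree celsius was CellTiter-Glo luminescence.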
# C33A = assay: Primary qHTS to identify gynecologic anti-cancer compounds using libraries of approved drugs and bioactive compounds (AID 1345084); conditions: Gynecologic cancer cell panel viability, ATPlite luminescence, 48 h; series mostly up to 57.5 µM; also: nearly all actives have a fitted effect of over 55% in size
# Summary of the method: (§2)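 Cell viability after 48 h drug treatment, ATPlite luminescence readout; five doses.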
# CAOV3 = assay: as above; conditions: Gynecologic cancer cell panel viability, ATPlite luminescence, 48 h; series mostly up to 57.5 µM
# Summary of the method: as §2
# CASKI = assay: as above; conditions: Gynecologic cancer cell panel viability, ATPlite luminescence, 48 h; series mostly up to 57.5 µM
# Summary of the method: as §2
# Es-2 = assay: as above; conditions: Gynecologic cancer cell panel viability, ATPlite luminescence, 48 h; series mostly up to 57.5 µM
# Summary of the method: as §2
# HeLa = assay: as above; conditions: Gynecologic cancer cell panel viability, ATPlite luminescence, 48 h; series mostly up to 57.5 µM
# Summary of the method: as §2
# Hek293T = assay: as above; conditions: Gynecologic cancer cell panel viability, ATPlite luminescence, 48 h, control line for the selectivity index; series mostly up to 57.5 µM
# Summary of the method: as §2
# JEG-3 = assay: as above; conditions: Gynecologic cancer cell panel viability, ATPlite luminescence, 48 h; series mostly up to 57.5 µM
# Summary of the method: as §2
# OV90 = assay: as above; conditions: Gynecologic cancer cell panel viability, ATPlite luminescence, 48 h; series mostly up to 57.5 µM
# Summary of the method: as §2
# PA-1 = assay: as above; conditions: Gynecologic cancer cell panel viability, ATPlite luminescence, 48 h; series mostly up to 57.5 µM
# Summary of the method: as §2
smiles,measurement,setting,value
COC(=O)[C@H](Cc1cccc(C(=N)N)c1)[C@@H](C)NC(=O)c1ccc(-c2cc[n+]([O-])cc2)cc1,max response,CRL-7250,-2.22%
same,max response,HEK293,3.53%
same,outcome,HaCat [1],inactive
same,outcome,KB-3-1,inactive
same,max response,NIH3T3,0.404%
same,outcome,HACAT [2],inactive
same,Potency,C33A,inactive
same,Potency,CAOV3,inactive
same,outcome,CASKI,inactive
same,Potency,Es-2,inactive
same,Potency,HeLa,inactive
same,Potency,Hek293T,inactive
same,Potency,JEG-3,inactive
same,Potency,OV90,inactive
same,Potency,PA-1,inactive
C=CC1(C)CC=C2C(CCC3C(C)(C(=O)O)CCCC23C)C1 (stereo not given),max response,CRL-7250,4.68%
same,max response,HEK293,-4.6%
same,outcome,HaCat [1],inactive
same,max response,KB-3-1,7.47%
same,max response,NIH3T3,-6.29%
same,outcome,HACAT [2],inactive
same,Potency,C33A,inactive
same,Potency,CAOV3,inactive
same,outcome,CASKI,inactive
same,Potency,Es-2,inactive
same,Potency,HeLa,inactive
same,Potency,Hek293T,inactive
same,Potency,JEG-3,inactive
same,Potency,OV90,inactive
same,Potency,PA-1,inactive
Cc1noc2c1-c1ccccc1C(c1ccc(Cl)cc1)=N[C@H]2CC(N)=O,max response,CRL-7250,1.75%
same,max response,HEK293,-4.39%
same,outcome,HaCat [1],inactive
same,outcome,KB-3-1,inactive
same,max response,NIH3T3,-0.413%
same,outcome,HACAT [2],inactive
same,Potency,C33A,inactive
same,Potency,CAOV3,inactive
same,outcome,CASKI,inactive
same,Potency,Es-2,inactive
same,Potency,HeLa,inactive
same,Potency,Hek293T,inactive
same,Potency,JEG-3,inactive
same,Potency,OV90,inactive
same,Potency,PA-1,inactive
Cc1c(F)cc(C(=O)NC2CC2)cc1-c1ccc(C(=O)NCC(C)(C)C)cn1,outcome,CRL-7250,inactive
same,max response,HEK293,-4.94%
same,outcome,HaCat [1],inactive
same,max response,KB-3-1,4.19%
same,max response,NIH3T3,-1.86%
same,outcome,HACAT [2],inactive
same,Potency,C33A,inactive
same,Potency,CAOV3,inactive
same,outcome,CASKI,inactive
same,Potency,Es-2,inactive
same,Potency,HeLa,inactive
same,Potency,Hek293T,inactive
same,Potency,JEG-3,inactive
same,Potency,OV90,inactive
same,Potency,PA-1,inactive
O=C(/C=C/c1ccccc1)OC[C@H]1O[C@@H](OC(=O)c2cc(O)c(O)c(O)c2)[C@H](O)[C@@H](O)[C@@H]1O,outcome,CRL-7250,inactive
same,max response,HEK293,4.27%
same,outcome,HaCat [1],inactive
same,max response,KB-3-1,6.66%
same,max response,NIH3T3,3.75%
same,outcome,HACAT [2],inactive [at 17.4 µM]
same,Potency,C33A,inactive
same,Potency,CAOV3,inactive
same,outcome,CASKI,inactive
same,Potency,Es-2,inactive
same,Potency,HeLa,inactive
same,Potency,Hek293T,inactive
same,Potency,JEG-3,inactive
same,Potency,OV90,inactive
same,Potency,PA-1,inactive
COC(=O)[C@@H](NC(=O)[C@H](CC(C)C)NC(=O)N(Cc1ccccc1)C[C@@H](O)[C@H](Cc1ccccc1)NC(=O)OC(C)(C)C)C(C)C,outcome,CRL-7250,inactive
same,max response,HEK293,0.117%
same,outcome,HaCat [1],inactive
same,max response,KB-3-1,-5.6%
same,max response,NIH3T3,-6.39%
same,outcome,HACAT [2],inactive [at 9.27 µM]
same,"activity change, negative = cytotoxicity",C33A,9.01% [at 11.6 µM]
same,"activity change, negative = cytotoxicity",CAOV3,-0.568% [at 11.6 µM]
same,"activity change, negative = cytotoxicity",CASKI,1.08% [at 11.6 µM]
same,"activity change, negative = cytotoxicity",Es-2,0.55% [at 11.6 µM]
same,"activity change, negative = cytotoxicity",HeLa,4.24% [at 11.6 µM]
same,"activity change, negative = cytotoxicity",Hek293T,-2.96% [at 11.6 µM]
same,"activity change, negative = cytotoxicity",JEG-3,-2.99% [at 11.6 µM]
same,"activity change, negative = cytotoxicity",OV90,-5.58% [at 11.6 µM]
same,"activity change, negative = cytotoxicity",PA-1,4.66% [at 11.6 µM]
CCCSc1nc(NC2CC2c2ccc(F)c(F)c2)c2nnn(C3CC(OCCO)C(O)C3O)c2n1 (stereo not given),outcome,CRL-7250,inactive
same,Potency,HEK293,18.4 µM (active)
same,outcome,HaCat [1],inactive
same,max response,KB-3-1,-19.7%
same,max response,NIH3T3,-3.04%
same,outcome,HACAT [2],inactive
same,Potency,C33A,inactive
same,Potency,CAOV3,inactive
same,outcome,CASKI,inactive
same,Potency,Es-2,inactive
same,Potency,HeLa,inactive
same,Potency,Hek293T,inactive
same,Potency,JEG-3,inactive
same,Potency,OV90,inactive
same,Potency,PA-1,inactive
C=C1CC[C@@H]2[C@](C)(CO)[C@H](O[C@@H]3O[C@H](CO)[C@@H](O)[C@H](O)[C@H]3O)CC[C@@]2(C)[C@@H]1C/C=C1/C(=O)OC[C@H]1O,max response,CRL-7250,-3.97%
same,max response,HEK293,-5.74%
same,outcome,HaCat [1],inactive
same,max response,KB-3-1,-0.713%
same,max response,NIH3T3,-0.313%
same,outcome,HACAT [2],inactive [at 17.4 µM]
same,Potency,C33A,inactive
same,Potency,CAOV3,inactive
same,outcome,CASKI,inactive
same,Potency,Es-2,inactive
same,Potency,HeLa,inactive
same,Potency,Hek293T,inactive
same,Potency,JEG-3,inactive
same,Potency,OV90,inactive
same,Potency,PA-1,inactive
